Holding throughout (experiment): DAPPL (digital affinity profiling via proximity ligation, sequencing); 10 mM Tris-HCl pH 7.5, 50 mM NaCl, 1 mM DTT, 4% glycerol, room temperature, 30 min; GST-TFs on glutathione beads, 16-mer random dsDNA library, 0.1% formaldehyde crosslink after washing; high values mean tight binding
The target in one test is T1, FLI1 (Homo sapiens, UniProt Q01543 1-452).
T1 sequence: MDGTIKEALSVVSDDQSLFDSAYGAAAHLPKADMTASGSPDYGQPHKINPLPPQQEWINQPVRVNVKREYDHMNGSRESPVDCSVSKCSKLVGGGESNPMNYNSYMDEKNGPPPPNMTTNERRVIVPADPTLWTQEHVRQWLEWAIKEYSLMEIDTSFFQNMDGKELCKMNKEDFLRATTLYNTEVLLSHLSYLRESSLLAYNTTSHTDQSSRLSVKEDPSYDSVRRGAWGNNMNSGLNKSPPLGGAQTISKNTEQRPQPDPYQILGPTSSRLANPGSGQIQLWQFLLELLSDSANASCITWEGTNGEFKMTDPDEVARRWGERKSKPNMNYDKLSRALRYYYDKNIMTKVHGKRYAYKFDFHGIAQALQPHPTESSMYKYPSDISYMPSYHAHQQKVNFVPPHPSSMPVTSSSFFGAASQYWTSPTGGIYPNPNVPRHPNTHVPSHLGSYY
Conditions: protein: recombinant; tags: N-terminal GST; dsDNA, one strand shown. The gist of the method: (§1)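 The binding signal reported is, for every hexamer, its read frequency for a factor over its read frequency for the tag-only sample. Reads came from pools of yeast-expressed, GST-fused human transcription factors on glutathione beads, barcoded with DNA and mixed with that sample, which were incubated with 200 nmole of a random double-stranded 16-mer DNA library in Tris/NaCl/DTT/glycerol buffer at room temperature for 30 min. After washing, the pools were crosslinked with 0.1% formaldehyde, proximity-ligated with BsaI/T4 ligase for 1 h at 37 °C, PCR-amplified and sequenced on an Illumina NextSeq500.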

The target in another test is T2, ELK1 (Homo sapiens, UniProt P19419 1-428).
T2 sequence: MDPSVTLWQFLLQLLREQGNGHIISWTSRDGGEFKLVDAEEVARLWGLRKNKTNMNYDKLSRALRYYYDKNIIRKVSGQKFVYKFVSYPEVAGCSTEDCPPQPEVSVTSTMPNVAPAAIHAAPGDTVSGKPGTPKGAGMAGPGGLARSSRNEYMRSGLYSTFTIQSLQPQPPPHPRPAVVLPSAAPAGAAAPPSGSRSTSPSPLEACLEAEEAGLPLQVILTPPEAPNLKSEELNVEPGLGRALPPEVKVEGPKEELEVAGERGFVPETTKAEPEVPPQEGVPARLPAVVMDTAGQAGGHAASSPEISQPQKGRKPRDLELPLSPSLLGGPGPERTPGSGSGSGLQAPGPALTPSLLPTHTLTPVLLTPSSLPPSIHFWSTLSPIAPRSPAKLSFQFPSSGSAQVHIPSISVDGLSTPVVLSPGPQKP
The note with it: protein: recombinant; tags: N-terminal GST; dsDNA, one strand shown. The gist of the method: as §1

Another test addresses T3, GABPA (Homo sapiens, UniProt Q06546 1-454).
T3 sequence: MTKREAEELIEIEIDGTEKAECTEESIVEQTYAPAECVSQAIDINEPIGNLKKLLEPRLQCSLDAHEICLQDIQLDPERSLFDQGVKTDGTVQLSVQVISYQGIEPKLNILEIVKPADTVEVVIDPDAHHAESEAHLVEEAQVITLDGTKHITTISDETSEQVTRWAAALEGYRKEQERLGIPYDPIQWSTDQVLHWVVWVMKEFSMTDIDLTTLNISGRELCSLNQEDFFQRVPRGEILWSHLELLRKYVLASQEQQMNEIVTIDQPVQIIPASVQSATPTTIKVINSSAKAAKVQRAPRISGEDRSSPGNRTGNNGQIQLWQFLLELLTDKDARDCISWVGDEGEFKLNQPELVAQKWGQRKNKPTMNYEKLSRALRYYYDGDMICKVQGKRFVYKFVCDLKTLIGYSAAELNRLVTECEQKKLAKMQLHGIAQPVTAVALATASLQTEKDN
Conditions: protein: recombinant; tags: N-terminal GST; dsDNA, one strand shown. The gist of the method: as §1

The next test deals with T4, ERG (Homo sapiens, UniProt P11308 1-479).
T4 sequence: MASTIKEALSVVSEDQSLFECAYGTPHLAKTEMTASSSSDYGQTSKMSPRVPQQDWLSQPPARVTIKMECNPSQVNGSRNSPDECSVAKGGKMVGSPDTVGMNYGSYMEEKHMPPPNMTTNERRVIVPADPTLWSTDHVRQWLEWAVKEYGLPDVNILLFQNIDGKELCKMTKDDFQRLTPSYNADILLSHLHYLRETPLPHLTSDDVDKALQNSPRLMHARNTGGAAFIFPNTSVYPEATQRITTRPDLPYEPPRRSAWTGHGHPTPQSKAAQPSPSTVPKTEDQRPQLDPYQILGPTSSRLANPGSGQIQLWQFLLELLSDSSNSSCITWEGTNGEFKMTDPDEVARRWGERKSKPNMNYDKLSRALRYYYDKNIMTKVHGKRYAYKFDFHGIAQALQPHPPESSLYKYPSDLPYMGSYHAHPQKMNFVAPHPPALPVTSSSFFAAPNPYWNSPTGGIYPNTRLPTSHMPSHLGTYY
Conditions: protein: recombinant; tags: N-terminal GST; dsDNA, one strand shown. The gist of the method: as §1

Another test deals with ELF1 (Homo sapiens, UniProt P32519 1-619). Conditions: protein: recombinant; tags: N-terminal GST; dsDNA, one strand shown. The gist of the method: as §1
Sequence of ELF1 (P32519 whole entry): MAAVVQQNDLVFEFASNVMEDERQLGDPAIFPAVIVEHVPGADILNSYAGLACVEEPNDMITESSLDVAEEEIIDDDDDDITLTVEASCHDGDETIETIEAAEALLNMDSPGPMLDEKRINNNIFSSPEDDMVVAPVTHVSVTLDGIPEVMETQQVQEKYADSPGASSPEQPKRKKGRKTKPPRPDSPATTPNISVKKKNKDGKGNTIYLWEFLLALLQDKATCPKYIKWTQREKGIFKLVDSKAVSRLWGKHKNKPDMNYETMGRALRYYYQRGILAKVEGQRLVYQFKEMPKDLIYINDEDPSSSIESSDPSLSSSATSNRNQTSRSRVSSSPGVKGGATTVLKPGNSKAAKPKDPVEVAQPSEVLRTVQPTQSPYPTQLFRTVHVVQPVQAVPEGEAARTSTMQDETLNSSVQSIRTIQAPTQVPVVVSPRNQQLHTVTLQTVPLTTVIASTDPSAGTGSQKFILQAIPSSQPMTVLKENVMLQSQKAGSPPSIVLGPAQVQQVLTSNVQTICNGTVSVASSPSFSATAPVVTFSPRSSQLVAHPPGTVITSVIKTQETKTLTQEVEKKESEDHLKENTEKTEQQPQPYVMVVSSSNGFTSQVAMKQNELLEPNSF
The target of a further test is T5, EHF (Homo sapiens, UniProt Q9NZC4 1-300).
T5 sequence: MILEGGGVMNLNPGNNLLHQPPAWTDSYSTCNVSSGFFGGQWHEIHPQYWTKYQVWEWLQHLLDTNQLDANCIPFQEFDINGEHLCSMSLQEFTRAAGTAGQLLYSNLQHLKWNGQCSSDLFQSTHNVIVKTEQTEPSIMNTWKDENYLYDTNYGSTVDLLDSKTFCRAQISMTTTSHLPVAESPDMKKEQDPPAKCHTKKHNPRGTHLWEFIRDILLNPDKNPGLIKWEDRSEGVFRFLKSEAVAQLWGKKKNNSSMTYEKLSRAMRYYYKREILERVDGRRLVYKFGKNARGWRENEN
Conditions: protein: recombinant; tags: N-terminal GST; dsDNA, one strand shown. The gist of the method: as §1

The next test deals with SPI1 (Homo sapiens, UniProt P17947 1-270). Conditions: protein: recombinant; tags: N-terminal GST; dsDNA, one strand shown. The method in brief:
as §1

For a further test, the target named is SPIB (Homo sapiens, UniProt Q01892 1-262). The note with it: protein: recombinant; tags: N-terminal GST; dsDNA, one strand shown. The method in brief:
as §1

The next test has as its target T6, ELK3 (Homo sapiens, UniProt P41970 1-407).
T6 sequence: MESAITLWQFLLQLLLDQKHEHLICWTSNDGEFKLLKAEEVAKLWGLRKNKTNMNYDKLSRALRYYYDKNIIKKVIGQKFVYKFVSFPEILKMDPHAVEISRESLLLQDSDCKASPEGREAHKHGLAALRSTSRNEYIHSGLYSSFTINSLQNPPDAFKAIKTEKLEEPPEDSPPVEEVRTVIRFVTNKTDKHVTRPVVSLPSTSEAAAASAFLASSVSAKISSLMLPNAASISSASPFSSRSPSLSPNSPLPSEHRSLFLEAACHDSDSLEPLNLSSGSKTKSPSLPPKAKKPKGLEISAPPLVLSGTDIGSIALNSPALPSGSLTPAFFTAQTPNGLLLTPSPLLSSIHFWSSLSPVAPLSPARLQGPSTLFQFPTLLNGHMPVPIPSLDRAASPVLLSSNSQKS
Conditions: protein: recombinant; tags: N-terminal GST; dsDNA, one strand shown. The gist of the method: as §1

The target in the next test is T7, FEV (Homo sapiens, UniProt Q99581 1-238).
T7 sequence: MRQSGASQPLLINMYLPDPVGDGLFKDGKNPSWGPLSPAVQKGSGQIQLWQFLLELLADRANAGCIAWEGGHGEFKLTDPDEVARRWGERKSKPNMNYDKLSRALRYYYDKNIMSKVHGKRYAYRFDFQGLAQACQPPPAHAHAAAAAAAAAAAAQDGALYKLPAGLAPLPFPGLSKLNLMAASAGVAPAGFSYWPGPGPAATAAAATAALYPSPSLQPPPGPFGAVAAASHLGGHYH
Conditions: protein: recombinant; tags: N-terminal GST; dsDNA, one strand shown. The method in brief:
as §1

The next test deals with ETV5 (Homo sapiens, UniProt P41161 1-510). The note with it: protein: recombinant; tags: N-terminal GST; dsDNA, one strand shown. The gist of the method: as §1
Sequence of ETV5 (P41161 whole entry): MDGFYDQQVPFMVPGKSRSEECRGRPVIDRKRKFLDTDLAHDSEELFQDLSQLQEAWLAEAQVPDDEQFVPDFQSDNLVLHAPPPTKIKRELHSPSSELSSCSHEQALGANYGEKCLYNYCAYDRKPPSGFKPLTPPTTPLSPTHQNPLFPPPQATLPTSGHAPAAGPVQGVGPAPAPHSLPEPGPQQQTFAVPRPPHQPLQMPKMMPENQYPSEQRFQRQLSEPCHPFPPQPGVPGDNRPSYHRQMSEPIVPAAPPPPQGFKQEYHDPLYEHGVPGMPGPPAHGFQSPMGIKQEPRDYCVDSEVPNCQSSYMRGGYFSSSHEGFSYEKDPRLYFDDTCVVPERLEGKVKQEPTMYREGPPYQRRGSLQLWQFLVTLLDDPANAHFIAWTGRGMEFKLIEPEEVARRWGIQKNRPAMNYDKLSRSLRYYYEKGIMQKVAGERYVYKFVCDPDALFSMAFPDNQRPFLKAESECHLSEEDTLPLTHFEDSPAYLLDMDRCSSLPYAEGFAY
Another test has as its target HSF1 (Homo sapiens, UniProt Q00613 1-529). The note with it: protein: recombinant; tags: N-terminal GST; chain copies: 3; dsDNA, one strand shown. The gist of the method: as §1
For a further test, the target named is T8, SPIC (Homo sapiens, UniProt Q8N5J4 1-248).
T8 sequence: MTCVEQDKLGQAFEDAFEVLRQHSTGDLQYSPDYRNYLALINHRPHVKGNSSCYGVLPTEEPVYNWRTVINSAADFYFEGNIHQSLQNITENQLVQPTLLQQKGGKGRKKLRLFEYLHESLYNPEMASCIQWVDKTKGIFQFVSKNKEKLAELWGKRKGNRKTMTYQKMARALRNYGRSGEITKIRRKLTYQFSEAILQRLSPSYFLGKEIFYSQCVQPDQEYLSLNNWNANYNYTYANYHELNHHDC
Conditions: protein: recombinant; tags: N-terminal GST; dsDNA, one strand shown. The gist of the method: as §1

Another test has as its target ELF4 (Homo sapiens, UniProt Q99607 1-663). The note with it: protein: recombinant; tags: N-terminal GST; dsDNA, one strand shown. The gist of the method: as §1
The next test deals with T9, ELK4 (Homo sapiens, UniProt P28324-2 1-405).
T9 sequence: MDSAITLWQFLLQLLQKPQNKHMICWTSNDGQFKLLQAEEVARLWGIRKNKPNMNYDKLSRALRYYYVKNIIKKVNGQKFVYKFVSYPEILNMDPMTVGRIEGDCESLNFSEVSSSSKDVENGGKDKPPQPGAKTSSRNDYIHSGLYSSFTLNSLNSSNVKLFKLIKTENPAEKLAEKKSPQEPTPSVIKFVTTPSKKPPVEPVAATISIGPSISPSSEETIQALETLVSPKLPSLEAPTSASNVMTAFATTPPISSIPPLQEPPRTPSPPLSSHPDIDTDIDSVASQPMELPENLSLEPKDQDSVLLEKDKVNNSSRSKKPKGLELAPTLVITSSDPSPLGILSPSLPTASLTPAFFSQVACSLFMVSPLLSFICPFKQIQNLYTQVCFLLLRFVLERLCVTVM
Conditions: protein: recombinant; tags: N-terminal GST; dsDNA, one strand shown. The method in brief:
as §1

The target in another test is T10, ETV2 (Homo sapiens, UniProt O00321 1-342).
T10 sequence: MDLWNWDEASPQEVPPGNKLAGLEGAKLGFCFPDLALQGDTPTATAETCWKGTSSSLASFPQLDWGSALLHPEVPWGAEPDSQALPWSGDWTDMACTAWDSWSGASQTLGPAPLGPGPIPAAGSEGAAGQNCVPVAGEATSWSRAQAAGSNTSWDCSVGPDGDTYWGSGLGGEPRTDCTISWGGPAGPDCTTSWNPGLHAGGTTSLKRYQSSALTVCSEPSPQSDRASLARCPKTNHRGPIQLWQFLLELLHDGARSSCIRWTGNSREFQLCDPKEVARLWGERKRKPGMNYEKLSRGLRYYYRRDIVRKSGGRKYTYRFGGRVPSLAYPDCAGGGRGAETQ
Conditions: protein: recombinant; tags: N-terminal GST; dsDNA, one strand shown. The gist of the method: as §1

For another test, the target named is T11, ELF3 (Homo sapiens, UniProt P78545 1-371).
T11 sequence: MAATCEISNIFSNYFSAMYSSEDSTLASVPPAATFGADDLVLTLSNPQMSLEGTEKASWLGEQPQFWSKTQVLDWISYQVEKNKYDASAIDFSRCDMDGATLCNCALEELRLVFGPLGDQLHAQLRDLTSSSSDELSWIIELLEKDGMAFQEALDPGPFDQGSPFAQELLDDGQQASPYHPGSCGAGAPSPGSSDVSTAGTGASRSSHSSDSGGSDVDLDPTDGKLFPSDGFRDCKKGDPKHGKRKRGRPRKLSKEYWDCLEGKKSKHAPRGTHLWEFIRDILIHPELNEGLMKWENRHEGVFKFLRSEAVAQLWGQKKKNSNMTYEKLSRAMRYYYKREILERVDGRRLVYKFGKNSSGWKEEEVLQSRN
The note with it: protein: recombinant; tags: N-terminal GST; dsDNA, one strand shown. The gist of the method:
as §1

For a further test, the target named is CRX (Homo sapiens, UniProt O43186 1-299). The note with it: protein: recombinant; tags: N-terminal GST; dsDNA, one strand shown. The gist of the method: as §1
Sequence of CRX (O43186 whole entry): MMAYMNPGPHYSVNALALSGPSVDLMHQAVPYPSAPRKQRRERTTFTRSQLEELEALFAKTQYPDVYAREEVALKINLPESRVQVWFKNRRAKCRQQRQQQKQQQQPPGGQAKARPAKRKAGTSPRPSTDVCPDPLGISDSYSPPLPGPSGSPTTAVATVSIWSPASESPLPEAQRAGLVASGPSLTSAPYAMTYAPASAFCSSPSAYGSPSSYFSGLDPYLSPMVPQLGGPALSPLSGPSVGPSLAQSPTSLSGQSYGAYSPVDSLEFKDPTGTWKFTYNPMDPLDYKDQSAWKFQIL
The next test addresses ETV1 (Homo sapiens, UniProt P50549 1-477). Conditions: protein: recombinant; tags: N-terminal GST; dsDNA, one strand shown. The method in brief:
as §1

Sequence of ELF4 (Q99607 whole entry): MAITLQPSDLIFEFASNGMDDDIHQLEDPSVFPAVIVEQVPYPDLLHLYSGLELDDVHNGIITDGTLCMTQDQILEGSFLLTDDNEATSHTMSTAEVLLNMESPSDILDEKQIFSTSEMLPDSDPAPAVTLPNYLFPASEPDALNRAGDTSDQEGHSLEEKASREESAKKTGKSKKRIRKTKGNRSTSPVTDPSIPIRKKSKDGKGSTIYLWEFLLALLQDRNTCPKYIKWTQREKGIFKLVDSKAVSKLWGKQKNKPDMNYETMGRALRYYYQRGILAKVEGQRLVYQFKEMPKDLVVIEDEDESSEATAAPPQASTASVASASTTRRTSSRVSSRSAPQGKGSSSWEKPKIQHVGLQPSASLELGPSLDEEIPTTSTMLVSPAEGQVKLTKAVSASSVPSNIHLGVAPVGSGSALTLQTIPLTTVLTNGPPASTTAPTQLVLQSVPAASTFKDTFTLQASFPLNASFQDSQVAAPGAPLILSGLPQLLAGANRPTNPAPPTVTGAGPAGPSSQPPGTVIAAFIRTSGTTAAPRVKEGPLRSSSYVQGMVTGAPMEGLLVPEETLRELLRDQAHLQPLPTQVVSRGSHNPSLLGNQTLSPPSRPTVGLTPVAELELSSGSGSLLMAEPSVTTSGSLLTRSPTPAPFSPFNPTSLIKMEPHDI
Sequence of SPIB (Q01892 whole entry): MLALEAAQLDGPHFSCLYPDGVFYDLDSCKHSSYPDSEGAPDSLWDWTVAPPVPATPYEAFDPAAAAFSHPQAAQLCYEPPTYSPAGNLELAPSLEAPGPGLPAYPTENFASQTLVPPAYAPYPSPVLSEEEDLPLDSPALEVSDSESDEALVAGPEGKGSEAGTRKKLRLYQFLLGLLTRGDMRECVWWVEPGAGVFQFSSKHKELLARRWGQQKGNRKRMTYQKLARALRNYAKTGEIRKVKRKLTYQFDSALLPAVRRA
Sequence of ETV1 (P50549 whole entry): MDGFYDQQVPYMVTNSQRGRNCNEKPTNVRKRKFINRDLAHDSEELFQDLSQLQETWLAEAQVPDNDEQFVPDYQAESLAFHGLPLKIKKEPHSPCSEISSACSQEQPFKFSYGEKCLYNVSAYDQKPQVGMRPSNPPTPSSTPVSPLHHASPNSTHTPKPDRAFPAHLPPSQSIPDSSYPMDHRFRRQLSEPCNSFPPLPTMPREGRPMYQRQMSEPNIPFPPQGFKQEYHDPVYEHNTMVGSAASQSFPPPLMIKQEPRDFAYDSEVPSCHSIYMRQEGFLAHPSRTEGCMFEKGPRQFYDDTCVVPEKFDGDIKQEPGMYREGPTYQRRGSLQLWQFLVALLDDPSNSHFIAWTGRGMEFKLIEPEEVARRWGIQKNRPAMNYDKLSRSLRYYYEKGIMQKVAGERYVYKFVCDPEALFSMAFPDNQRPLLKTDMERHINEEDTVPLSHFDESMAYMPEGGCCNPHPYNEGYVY
Sequence of HSF1 (Q00613 whole entry): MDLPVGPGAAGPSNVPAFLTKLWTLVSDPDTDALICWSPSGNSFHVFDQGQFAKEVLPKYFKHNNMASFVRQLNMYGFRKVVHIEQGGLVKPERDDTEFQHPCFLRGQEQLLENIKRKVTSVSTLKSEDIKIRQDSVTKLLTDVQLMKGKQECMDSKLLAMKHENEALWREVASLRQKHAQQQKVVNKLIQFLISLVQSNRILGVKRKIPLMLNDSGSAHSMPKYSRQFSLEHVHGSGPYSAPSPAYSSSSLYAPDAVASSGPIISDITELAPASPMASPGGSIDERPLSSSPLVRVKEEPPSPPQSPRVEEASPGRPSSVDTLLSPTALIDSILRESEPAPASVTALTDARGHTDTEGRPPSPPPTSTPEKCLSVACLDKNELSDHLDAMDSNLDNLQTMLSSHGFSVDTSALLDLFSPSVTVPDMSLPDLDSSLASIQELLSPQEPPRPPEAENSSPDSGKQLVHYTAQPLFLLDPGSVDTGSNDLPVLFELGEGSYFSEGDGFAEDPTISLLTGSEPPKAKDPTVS

For the sequence GATTTC, the binding signal is 1.77 fold enrichment (6-mer frequency, TF over GST control) in the test with FLI1; 1.78 fold enrichment (6-mer frequency, TF over GST control) with ELK1; 1.55 fold enrichment (6-mer frequency, TF over GST control) with GABPA; 2.15 fold enrichment (6-mer frequency, TF over GST control) with ERG; 1.62 fold enrichment (6-mer frequency, TF over GST control) with ELF1; 1.71 fold enrichment (6-mer frequency, TF over GST control) with EHF. Moreover, the binding signal was 1.67 fold enrichment (6-mer frequency, TF over GST control) with SPI1; 1.72 fold enrichment (6-mer frequency, TF over GST control) with SPIB; 1.73 fold enrichment (6-mer frequency, TF over GST control) with ELK3; 2.86 fold enrichment (6-mer frequency, TF over GST control) with FEV; 1.92 fold enrichment (6-mer frequency, TF over GST control) with ETV5; 1.56 fold enrichment (6-mer frequency, TF over GST control) in the test with HSF1. Also, the binding signal was 1.65 fold enrichment (6-mer frequency, TF over GST control) in the test with SPIC; 1.7 fold enrichment (6-mer frequency, TF over GST control) with ELF4; 1.64 fold enrichment (6-mer frequency, TF over GST control) in the test with ELK4; 1.64 fold enrichment (6-mer frequency, TF over GST control) with ETV2; 1.62 fold enrichment (6-mer frequency, TF over GST control) in the test with ELF3; 1.52 fold enrichment (6-mer frequency, TF over GST control) with CRX. Also, the binding signal with ETV1 was 1.79 fold enrichment (6-mer frequency, TF over GST control).

The values are drawn from paper PMC7862700, “An all-to-all approach to the identification of sequence-specific readers for epigenetic DNA modifications on cytosine”.
